# Source: ChEMBL document CHEMBL2218924, “A broad activity screen in support of a chemogenomic map for kinase signalling research and drug discovery” (Biochem J, 2013)
# Target: T1, Tyrosine-protein kinase ZAP-70 (Homo sapiens) (UniProt P43403)
# T1 sequence (whole entry): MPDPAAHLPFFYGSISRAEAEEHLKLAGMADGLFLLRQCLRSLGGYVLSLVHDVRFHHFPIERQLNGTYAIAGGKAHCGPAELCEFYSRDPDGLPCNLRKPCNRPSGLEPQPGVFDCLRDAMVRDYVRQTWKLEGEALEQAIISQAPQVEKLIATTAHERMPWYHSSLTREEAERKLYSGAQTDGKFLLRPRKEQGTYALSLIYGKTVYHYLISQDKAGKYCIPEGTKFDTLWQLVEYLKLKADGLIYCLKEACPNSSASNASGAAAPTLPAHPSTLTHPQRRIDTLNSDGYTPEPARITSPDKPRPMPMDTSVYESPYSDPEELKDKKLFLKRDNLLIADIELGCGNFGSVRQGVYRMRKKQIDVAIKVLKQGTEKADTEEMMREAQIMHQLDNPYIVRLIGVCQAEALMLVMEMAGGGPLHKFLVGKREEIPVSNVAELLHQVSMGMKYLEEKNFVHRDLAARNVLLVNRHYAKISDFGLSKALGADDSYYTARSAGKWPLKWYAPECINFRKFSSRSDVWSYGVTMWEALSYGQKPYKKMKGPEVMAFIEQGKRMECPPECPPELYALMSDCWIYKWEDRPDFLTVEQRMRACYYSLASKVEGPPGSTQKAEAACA
# Conditions: at 10 µM
row,SMILES,residual activity [%]
1,Cn1cnc2cc3c(Nc4cccc(Br)c4)ncnc3cc21,89
2,O=C1Nc2cc(Br)ccc2/C1=C1/Nc2ccccc2/C1=N\O,95
3,CN(C)CCCn1cc(C2=C(c3c[nH]c4ccccc34)C(=O)NC2=O)c2ccccc21,118
4,Cn1cc(/C=C2\C(=O)Nc3ccc(S(N)(=O)=O)cc32)c2ccccc21,125
5,O=C1c2ccccc2-[n+]2ccc3c([nH]c4ccccc43)c21,132
6,O=C1Nc2ccccc2/C1=C1/Nc2ccccc2/C1=N\OCCC(O)CO (stereo not drawn),98
7,CC(C)n1cnc2c(NCc3ccccc3)nc(NCCCO)nc21,119
8,C[C@@H](N)[C@H]1CC[C@H](C(=O)Nc2ccncc2)CC1,122
9,O=c1c2ccccc2[nH]c(=S)n1CCN1CCC(=C(c2ccc(F)cc2)c2ccc(F)cc2)CC1,94
10,Nc1nccc(-c2c(-c3ccc(F)cc3)ncn2C2CCNCC2)n1,124
11,NC(=O)Nc1sc(-c2ccc(F)cc2)cc1C(N)=O,107
12,O=[N+]([O-])c1ccc(-c2nc(-c3ccc(F)cc3)c(-c3ccncc3)[nH]2)cc1,122
13,O=C(O)c1ccc2c3c1cccc3c(=O)n1c3ccccc3nc21,111
14,COc1cc2ncnc(N3CCN(C(=O)Nc4ccc(Oc5ccccc5)cc4)CC3)c2cc1OC,98
15,Nc1nc(Nc2ccc(S(N)(=O)=O)cc2)nn1C(=S)Nc1c(F)cccc1F,86
16,O=C1Nc2ccc(Br)cc2/C1=C\c1cc2c([nH]1)CCCC2,124
17,O=C1NC(=O)/C(=C/c2ccc3c(c2)OC(F)(F)O3)S1,102
18,CC(=O)c1ccc(N2CCOCC2)cc1O,86
